Consider 25 compounds from PubChem BioAssay AID781 (Emory University Molecular Libraries Screening Center, 2007).

SMILES strings stand for the structures. About 1,600 (0.73%) of roughly 220,000 compounds were called active.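 How the source made its calls: active means inhibition above about 70% (limit read from the data); inactive means the rest.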 Only a selection was taken, and actives are over-represented in it overall.

Sequence of 14-3-3 protein zeta/delta (Bos taurus) (P63103 whole entry, looked up): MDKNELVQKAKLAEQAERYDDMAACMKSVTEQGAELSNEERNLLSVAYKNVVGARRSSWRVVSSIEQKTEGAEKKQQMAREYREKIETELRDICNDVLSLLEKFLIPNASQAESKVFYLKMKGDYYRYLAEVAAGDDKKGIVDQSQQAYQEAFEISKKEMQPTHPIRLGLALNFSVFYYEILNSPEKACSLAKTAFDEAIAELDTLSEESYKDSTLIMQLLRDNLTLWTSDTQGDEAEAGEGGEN

The assay has as its target 14-3-3 protein zeta/delta (Bos taurus) (UniProt P63103). Briefly: disruptors of 14-3-3 zeta phospho-Bad complex – biochemical, TR-FRET, bovine 14-3-3 zeta, primary screen (AID 781).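 Further: 0% = full 14-3-3 plus peptide FRET controls and 100% = background without 14-3-3.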 As to conditions: TR-FRET 14-3-3zeta/Dy647-pBad peptide displacement, 1 h; at 21.7 µM; stronger effect = higher value.
In the case of `CC(C)c1ccc(OCC(=O)N2CCN(C)CC2)c(Br)c1`, the inhibition was 3.12% (inactive).
Under `CN1CCN(Cc2ccccc2C(F)(F)F)CC1` stands 70.1% (active); under `c1cc2c(cc1[C@H]1OC[C@H]3[C@@H]1CO[C@@H]3c1ccc3c(c1)OCO3)OCO2`, -2.89% (inactive).
In the case of `Cc1ccc(-n2c(O)c(C=NCC3CCCO3)c(=O)[nH]c2=O)c(C)c1` (stereo not given), the inhibition was 5.29% (inactive).
In the case of `Fc1ccc(N2CCN(Cc3ccc4c(c3)OCO4)CC2)cc1` it was 70.2% (active); in that of `Fc1ccc(C2N3CCCN23)cc1` (stereo not given), -6.34% (inactive).
Under `Fc1cccc(F)c1CN1CCN(Cc2c(F)cccc2F)CC1` stands -4.69% (inactive).
In the case of `O=c1[nH]c(=O)n(-c2ccccc2)c(O)c1C=NC12CN3CN(CN(C3)C1)C2` it was -5.55% (inactive); in that of `O=C(Cc1ccccc1)N1CCN(C2CCCCCC2)CC1`, 27.6% (inactive); in that of `CN1CCN(C(=O)COc2ccc(C(C)(C)C)cc2Br)CC1`, -3.25% (inactive).
On to `O=C1NC(=O)N(CCc2ccc(F)cc2)C(=O)/C1=C/C=C/c1ccccc1`, for which the inhibition is 4.29% (inactive).
Take `O=c1[nH]c(=O)n(CCc2ccc(F)cc2)c(O)c1/C=N/N1CCCCC1`: the inhibition was -6.68% (inactive).
In the case of `CC(C)Oc1cccc(C(=O)C2CCCN(C3CCOCC3)C2)c1` (stereo not given) it was -13% (inactive); in that of `Cc1cc(N2C(=O)C3CCCN3C2c2ccc(Cl)c(Cl)c2)no1` (stereo not given), 5.89% (inactive); in that of `O=C(COc1ccc2ccccc2c1)N1CCN(Cc2ccncc2)CC1`, 87.2% (active).
As to `CN1CCN(Cc2ccc(OC(F)(F)F)cc2)CC1`, the inhibition is 78.5% (active).
In the case of `COc1ccccc1CN1CCN(C(=O)Cc2ccccc2)CC1` it was 75.5% (active); in that of `COC(=O)N1C(c2ccccc2)C1c1ccccc1` (stereo not given), -6.04% (inactive).
In the case of `CCC1(C)CC(CCNCc2ccc(N(C)C)cc2)(c2ccc(F)cc2)CCO1` (stereo not given), the inhibition is -2.86% (inactive).
`Cc1ccc(CN2CCCC(C(=O)c3ccc4c(c3)OCO4)C2)cc1C` (stereo not given): the inhibition is -6.26% (inactive).
In the case of `COc1ccc(CN2CCN(c3ccccc3F)CC2)c(OC)c1` it was 52.2% (inactive).
Take `O=C(Cc1ccccc1[N+](=O)[O-])N1CCN(Cc2ccc3c(c2)OCO3)CC1`: the inhibition is -4.2% (inactive).
Under `CCCCC(=O)N/N=C/c1c(O)n(CCC2=CCCCC2)c(=O)[nH]c1=O` stands -15.6% (inactive); under `Cc1ccsc1C(=O)C1CCCN(Cc2ccc(O)cc2)C1` (stereo not given), -11.4% (inactive).
In the case of `CC(C)CN1CCN(Cc2ccccc2C(F)(F)F)CC1CCO` (stereo not given) it was -9.76% (inactive).

As usually defined, the inhibition is the drop in the measured response relative to a control, in per cent.
